The results in this text go back to PubChem BioAssay (NCI).

The structures appear in SMILES notation. Compounds without any hit were thinned out: in the full panel of roughly 83,000, 20% have a hit.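 Single-dose data. Exposure time 48 hours. Values below 10 considered active.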 Values without a mark were called inactive. Calls of active or inactive are those of the source.

Test systems include HCT-15 colon; HT29 colon; SNB-75 CNS; SNB-19 CNS; U251 CNS; PC-3 prostate; SK-MEL-5 melanoma; UACC-62 melanoma; LOX IMVI melanoma; SK-MEL-28 melanoma; SK-MEL-2 melanoma; EKVX NSCLC; SN12C renal; UO-31 renal; TK-10 renal; ACHN renal; CAKI-1 renal; A498 renal; MOLT-4 leukemia; CCRF-CEM leukemia.
Common to all, as to experiment: NCI-60 one-dose screen, 48 h (100 = growth as untreated, 0 = no growth, -100 = all killed)
Settings in all cases: 10 µM unless noted

For the compound `O=c1onc(-c2ccccc2)c2ccccc12`, the growth is 115% in the assay with HCT-15 colon; 109% in the assay with HT29 colon; 109% in the assay with SNB-75 CNS; 104% with SNB-19 CNS; 98.7% in the assay on U251 CNS; 102% with PC-3 prostate. The growth in the assay on SK-MEL-5 melanoma is 103%; in the assay with UACC-62 melanoma, 103%; in the assay on LOX IMVI melanoma, 97.5%; in the assay with SK-MEL-28 melanoma it was 103%; in the assay with SK-MEL-2 melanoma, 118%; with EKVX NSCLC it was 121%. For the same compound, the growth with SN12C renal was 101%; in the assay on UO-31 renal, 97.8%; in the assay with TK-10 renal it was 114%; in the assay on ACHN renal, 112%; with CAKI-1 renal, 98.5%; in the assay with A498 renal, 83.1%. In addition, the growth with MOLT-4 leukemia is 98.9%.

Take `O=c1ccc2ccccc2o1`: the growth with HCT-15 colon is 98%; in the assay with HT29 colon it was 102%; in the assay on SNB-75 CNS, 89.4%; in the assay with SNB-19 CNS, 112%; in the assay on U251 CNS, 104%; in the assay on PC-3 prostate, 82.2%. The growth with SK-MEL-5 melanoma is 107%; in the assay on UACC-62 melanoma, 98.4%; in the assay on LOX IMVI melanoma, 109%; in the assay on SK-MEL-28 melanoma, 108%; in the assay with SK-MEL-2 melanoma, 101%; in the assay with EKVX NSCLC, 109%. Also, the growth was 109% with SN12C renal; 89.9% with UO-31 renal; 98.3% with TK-10 renal; 93.8% with ACHN renal; 89.7% in the assay with CAKI-1 renal; 96.4% in the assay with A498 renal. In addition, in the assay on CCRF-CEM leukemia, the growth was 87.4%.

`CC1SC(c2cccc(Oc3ccccc3)c2)N(CCc2cccs2)C1=O` (stereo not given): the growth with HCT-15 colon was -16.3% (active); in the assay on HT29 colon, -24.7% (active); in the assay with SNB-75 CNS, -11.7% (active); in the assay with SNB-19 CNS, 11.9%; with U251 CNS it was -25.7% (active); with PC-3 prostate it was 2.18% (active). Besides, the growth with SK-MEL-5 melanoma is -100% (active); in the assay with UACC-62 melanoma it was -71.1% (active); in the assay on LOX IMVI melanoma it was -100% (active); with SK-MEL-28 melanoma, -57% (active); with SK-MEL-2 melanoma, -75.7% (active); in the assay on EKVX NSCLC it was -24.1% (active). In addition, the growth is -86.3% (active) in the assay with SN12C renal; -17.7% (active) in the assay on UO-31 renal; -16.2% (active) in the assay on TK-10 renal; -12.8% (active) in the assay with ACHN renal; -37.4% (active) in the assay on CAKI-1 renal; -56.6% (active) with A498 renal. The growth with MOLT-4 leukemia was -2.19% (active).

Turning to `CC(C)N1CCN(c2ccc(OC[C@H]3CO[C@](Cn4cncn4)(c4ccc(Cl)cc4Cl)O3)cc2)CC1`, the growth in the assay with HCT-15 colon was 62.3%; in the assay on HT29 colon, 21.5%; in the assay on SNB-75 CNS it was 89.7%; with SNB-19 CNS it was 97.7%; with U251 CNS it was 73.8%; with PC-3 prostate it was 73.9%. The growth is 47.9% with SK-MEL-5 melanoma; 71.6% in the assay on UACC-62 melanoma; 86.5% with LOX IMVI melanoma; 63.2% in the assay on SK-MEL-28 melanoma; 95% in the assay on SK-MEL-2 melanoma; 91.4% in the assay on EKVX NSCLC. For the same compound, the growth is 81.2% with SN12C renal; 98.7% with UO-31 renal; 91.5% with TK-10 renal; 102% in the assay on ACHN renal; 79.3% in the assay on CAKI-1 renal; 76.7% with A498 renal. For the same compound, the growth in the assay with CCRF-CEM leukemia is 82.6%; in the assay with MOLT-4 leukemia it was 86.2%.

`Cc1cc(C)c(S(=O)O)c(C)c1`: the growth in the assay on HCT-15 colon is 111%; with HT29 colon, 100%; in the assay on SNB-75 CNS, 86.6%; in the assay on SNB-19 CNS, 102%; in the assay on U251 CNS, 105%; with PC-3 prostate, 94.6%. For the same compound, the growth with SK-MEL-5 melanoma is 105%; with UACC-62 melanoma, 102%; in the assay on LOX IMVI melanoma, 93.9%; in the assay on SK-MEL-28 melanoma, 113%; in the assay on SK-MEL-2 melanoma, 97.8%; with EKVX NSCLC it was 105%. The growth was 108% with SN12C renal; 110% in the assay on UO-31 renal; 104% with TK-10 renal; 103% in the assay with ACHN renal; 99% in the assay on CAKI-1 renal; 92.7% in the assay with A498 renal. In addition, the growth in the assay with CCRF-CEM leukemia was 94%; in the assay on MOLT-4 leukemia it was 109%.

Consider `C=C[C@H]1C[C@@H]2C[C@@H]3[C@H]4C/C=C\C(=O)NCCCC5NC(=O)C(=C(O)/C=C/[C@@H]4CC(=O)[C@H]3[C@@H]2[C@H]1C)C5=O` (stereo not given in full), for which the growth is -76.2% (active) with HCT-15 colon; -76% (active) in the assay with HT29 colon; -85.4% (active) with SNB-75 CNS; -74% (active) in the assay with SNB-19 CNS; -96.4% (active) in the assay on U251 CNS; -82.5% (active) in the assay with PC-3 prostate. For the same compound, the growth in the assay on SK-MEL-5 melanoma is -95.3% (active); with UACC-62 melanoma it was -75.8% (active); in the assay on LOX IMVI melanoma, -47.2% (active); in the assay with SK-MEL-28 melanoma it was -78% (active); in the assay on SK-MEL-2 melanoma it was -54% (active); with EKVX NSCLC, 61.6%. Further, the growth is -60.7% (active) in the assay on SN12C renal; -87.4% (active) in the assay on UO-31 renal; -94.5% (active) with TK-10 renal; -93.3% (active) in the assay with ACHN renal; 29% with CAKI-1 renal; -93.5% (active) in the assay with A498 renal. In the assay on MOLT-4 leukemia, the growth is -68.9% (active).

On to `Cc1nn(CC(=O)O)c2c1C(=O)CC(C)(C)C2`, for which the growth in the assay with HCT-15 colon was 102%; in the assay on HT29 colon it was 108%; with SNB-75 CNS, 86.8%; in the assay with SNB-19 CNS it was 103%; with U251 CNS, 119%; in the assay with PC-3 prostate, 102%. In addition, the growth with SK-MEL-5 melanoma was 115%; in the assay on UACC-62 melanoma, 91%; in the assay with LOX IMVI melanoma, 107%; with SK-MEL-28 melanoma it was 105%; in the assay with SK-MEL-2 melanoma it was 113%; in the assay with EKVX NSCLC it was 105%. For the same compound, the growth in the assay with SN12C renal is 101%; with UO-31 renal, 74%; in the assay on TK-10 renal it was 89.9%; in the assay with ACHN renal, 126%; in the assay with CAKI-1 renal it was 97.4%; in the assay on A498 renal, 97.8%. Besides, the growth was 99.6% with CCRF-CEM leukemia and 81.1% in the assay on MOLT-4 leukemia.

Regarding `CCC(C)[C@H]1O[C@]2(CC[C@@H]1C)C[C@@H]1C[C@@H](C/C=C(\C)[C@@H](OC3C[C@H](OC)C(O[C@H]4C[C@H](OC)[C@@H](O)[C@H](C)O4)[C@H](C)O3)[C@@H](C)/C=C/C=C3\CO[C@@H]4[C@H](O)C(C)=C[C@@H](C(=O)O1)[C@]34O)O2` (stereo not given in full), the growth in the assay on HCT-15 colon was 8.26% (active); in the assay on HT29 colon, 4.41% (active); with SNB-75 CNS, -0.276% (active); with SNB-19 CNS it was 33.1%; with U251 CNS, 31.5%; in the assay on PC-3 prostate it was 1.52% (active). For the same compound, the growth with SK-MEL-5 melanoma is -85.4% (active); with UACC-62 melanoma it was 18.4%; in the assay with LOX IMVI melanoma it was -83.1% (active); in the assay on SK-MEL-28 melanoma, -16.6% (active); with SK-MEL-2 melanoma, -9.26% (active); with EKVX NSCLC it was 4.67% (active). The growth is 14.6% in the assay on SN12C renal; 9.45% (active) in the assay with UO-31 renal; 30.2% with TK-10 renal; -66.3% (active) in the assay on ACHN renal; -15.1% (active) with CAKI-1 renal; -23.7% (active) with A498 renal. The growth in the assay with CCRF-CEM leukemia was 25.9%.
